Laboratory results: PubChem BioAssay (NCATS)
Inconclusive results are not listed. Calls of active or inactive are those of the source. Calls come from the whole dose curve; as a rule, active = well fitted activation curve with a large enough effect; inconclusive = small, poorly fitted or top-dose-only effect; inactive = no such curve, though single readings can be large or run the other way.

Each molecule was assayed against Cellular tumor antigen p53 (Homo sapiens) (UniProt P04637) (assay: Primary qHTS for small molecule compounds that upregulate eGFP-tagged delta133p53alpha (in N-terminal) cells. (AID 2060322; note: nearly all actives have a fitted effect of over 75% in size;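 for activation: cells pre-induced with doxycycline then dosed without doxycycline; series mostly up to about 56 µM; 0% = DMSO vehicle and 100% = reference activator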)). Conditions: NCI-H358 eGFP-delta133p53alpha fluorescence, 24 h; activation: active compounds read high.
Cellular tumor antigen p53 (Homo sapiens), sequence (P04637 whole entry, looked up): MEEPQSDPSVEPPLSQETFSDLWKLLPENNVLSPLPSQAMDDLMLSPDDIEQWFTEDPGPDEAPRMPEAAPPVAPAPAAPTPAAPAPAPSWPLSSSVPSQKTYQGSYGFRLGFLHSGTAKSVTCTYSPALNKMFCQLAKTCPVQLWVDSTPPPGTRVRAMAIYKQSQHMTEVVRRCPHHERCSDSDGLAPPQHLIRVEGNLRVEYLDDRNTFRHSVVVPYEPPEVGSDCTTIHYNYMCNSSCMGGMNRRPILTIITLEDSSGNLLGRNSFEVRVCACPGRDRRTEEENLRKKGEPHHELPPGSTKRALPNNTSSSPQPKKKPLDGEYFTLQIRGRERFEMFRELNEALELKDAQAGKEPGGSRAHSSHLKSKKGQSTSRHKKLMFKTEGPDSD
How it was run: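 NCI-H358 cells pre-induced 24 h with 10 ng/ml doxycycline for eGFP-delta133p53alpha, plated dox-free and exposed 24 h at 37C to titrated compounds. Fixed, Hoechst-stained; gated GFP peak intensity by laser scanning cytometry, normalized to DMSO (0%) and 57.5 uM 5-azacytidine (100%).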
Potency is the fitted concentration of half-maximal effect.

Question: With OCc1ccc(Cl)cc1Cl as the molecule, how does the activation read?
Answer: Its activation is -7.53% (inactive).

Question: Which activation does the source give for CC(C)C(=O)OCc1cccc(OC(=O)[C@@H]2N3C(=O)[C@@H](NC(=O)Cc4ccccc4)[C@H]3SC2(C)C)c1 here?
Answer: Its activation is -5.86% (inactive).

Question: For Cc1onc(-c2c(Cl)cccc2Cl)c1C(=O)Cl, which activation is on record?
Answer: The activation was -15.3% (inactive).

Question: For O=C(O)CCCCC1CCSS1 (configuration not stated), which activation is on record?
Answer: Its activation is 5.08% (inactive).

Question: For COc1ccc(CCC(=O)c2c(O)cc(O[C@@H]3O[C@H](CO)[C@@H](O)[C@H](O)[C@@H]3O[C@@H]3O[C@@H](C)[C@H](O)[C@@H](O)[C@@H]3O)cc2O)cc1O, which activation is on record?
Answer: Its activation is 22.6% (inactive).

Question: With CC1(C)S[C@@H]2[C@H](NC(=O)C(c3ccccc3)S(=O)(=O)O)C(=O)N2[C@H]1C(=O)O (some centres not stated) as the molecule, how does the activation read?
Answer: Its activation is -13% (inactive).

Question: With CNC(=O)c1ccc(Nc2cc(Nc3ccccc3S(=O)(=O)C(C)C)c3cc[nH]c3n2)nc1 as the molecule, how does the Potency read?
Answer: The Potency was 19.3 µM (active).

Question: Which activation does the source give for CC(C)(O)[C@H]1CC[C@@](C)([C@H]2[C@@H](O)C[C@@]3(C)[C@@H]4C[C@H](O[C@@H]5O[C@H](CO)[C@@H](O)[C@H](O)[C@@H]5O)[C@H]5C(C)(C)[C@@H](O[C@@H]6OC[C@@H](O)[C@H](O)[C@@H]6O)CC[C@@]56C[C@@]46CC[C@]23C)O1 here?
Answer: The activation was 10.3% (inactive).

Question: How did the activation turn out when CCCCCCCCOc1ccccc1C(=O)Nc1ccc(C(=O)OCC[N+](C)(CC)CC)cc1 was run?
Answer: The activation was -5.01% (inactive).

Question: For Cc1ccnc(NS(=O)(=O)c2ccc(N)cc2)n1, which activation is on record?
Answer: The activation was -10.9% (inactive).

Question: How did the activation turn out when Cc1ccc2c(Br)cc(Br)c(O)c2n1 was run?
Answer: The activation was -18.4% (inactive).

Question: Which activation does the source give for Cc1cc2nc3c(=O)[nH]c(=O)nc-3n(C[C@H](O)[C@H](O)[C@H](O)CO)c2cc1C here?
Answer: The activation was -36.8% (inactive).

Question: How did the activation turn out when OC(CCN1CCCC1)(c1ccccc1)C1CCCCC1 (configuration not stated) was run?
Answer: Its activation is 20.1% (inactive).

Question: Cc1cccc(C)c1NC(=O)CN1CCCCCC1 was tested. Which activation did it give?
Answer: The activation was 6.69% (inactive).

Question: COC(=O)C=CC(=O)OC was tested. Which activation did it give?
Answer: The activation was -16.5% (inactive).

Question: With COc1cc2nc(Cl)nc(N)c2cc1OC as the molecule, how does the activation read?
Answer: Its activation is -37.9% (inactive).

Question: With NS(=O)(=O)c1ccc(NC(=O)CCC(=O)O)cc1 as the molecule, how does the activation read?
Answer: Its activation is 14.1% (inactive).

Question: With CC[C@]12CCCN3CCc4c(n(c5ccccc45)[C@@](O)(C(=O)OC)C1)[C@@H]32 as the molecule, how does the activation read?
Answer: The activation was 5.02% (inactive).

Question: For CC(C)CN(C[C@@H](O)[C@H](Cc1ccccc1)NC(=O)O[C@H]1CO[C@H]2OCC[C@H]21)S(=O)(=O)c1ccc(N)cc1, which activation is on record?
Answer: Its activation is 22.9% (inactive).

Question: With Nc1ccn([C@@H]2O[C@H](CO)[C@H](O)C2(F)F)c(=O)n1 as the molecule, how does the activation read?
Answer: Its activation is 10.5% (inactive).

Question: How did the activation turn out when CC1CCc2c(N3CCC(O)CC3)c(F)cc3c(=O)c(C(=O)O)cn1c23 (configuration not stated) was run?
Answer: The activation was 5.02% (inactive).

Question: With CCCCN(CCCC)C(C(N)=O)c1ccc(OC)cc1 (configuration not stated) as the molecule, how does the activation read?
Answer: Its activation is 20.9% (inactive).

Question: O=C1NC(=O)C(=Cc2ccc3c(c2)OC(F)(F)O3)S1 was tested. Which activation did it give?
Answer: The activation was 27.2% (inactive).

Question: CC(=O)Nc1ccc(OCC(O)CNC(C)C)cc1 (configuration not stated) was tested. Which activation did it give?
Answer: Its activation is -14.2% (inactive).

Question: Which activation does the source give for CCNC(=O)[C@H]1O[C@@H](n2cnc3c(N)nc(NCCc4ccc(CCC(=O)O)cc4)nc32)[C@H](O)[C@H]1O here?
Answer: Its activation is 29.2% (inactive).

Question: With O=C(Nc1ncc(SCCN2CCCC2)s1)[C@]1(c2ccc(S(=O)(=O)C3CC3)cc2)C[C@@H]1C1CCCCC1 as the molecule, how does the activation read?
Answer: Its activation is 26.3% (inactive).

Question: For CC(=O)N1CCN(c2ccc(O)cc2)CC1, which activation is on record?
Answer: The activation was -15.3% (inactive).

Question: With C=C[C@@]1(C)CC(=O)[C@]2(O)[C@@]3(C)[C@@H](O)CCC(C)(C)[C@@H]3[C@H](O)[C@H](OC(C)=O)[C@@]2(C)O1 as the molecule, how does the activation read?
Answer: The activation was -2.51% (inactive).

Question: How did the activation turn out when O=C(O)[C@@H](O)[C@H](O)[C@H](O)[C@@H](O)C(=O)O was run?
Answer: The activation was -1.67% (inactive).

Question: For CO/N=C(/C(=O)N[C@@H]1C(=O)N2C(C(=O)OCOC(=O)C(C)(C)C)=C(C)CS[C@H]12)c1csc(N)n1, which activation is on record?
Answer: The activation was -20.9% (inactive).

Question: With Nc1ccc2cc3ccc(N)cc3nc2c1 as the molecule, how does the activation read?
Answer: Its activation is -35.1% (inactive).

Question: How did the activation turn out when O=C(O)CCC(=O)Nc1ccc(S(=O)(=O)Nc2nccs2)cc1 was run?
Answer: Its activation is -3.95% (inactive).

Question: With CCCC(=O)OC[C@@H](OC(=O)CCC)[C@@H](OC(=O)CCC)[C@H](Cn1c2nc(=O)[nH]c(=O)c-2nc2cc(C)c(C)cc21)OC(=O)CCC as the molecule, how does the activation read?
Answer: The activation was -33.3% (inactive).

Question: For CC1(C)OC(=O)NC1=O, which activation is on record?
Answer: The activation was -15.3% (inactive).

Question: With CC(C)c1cc2c(c(O)c1O)[C@@]13CCCC(C)(C)[C@@H]1[C@H](OC3=O)C2=O as the molecule, how does the activation read?
Answer: Its activation is 0% (inactive).

Question: How did the activation turn out when NCCC(O)(P(=O)(O)O)P(=O)(O)O was run?
Answer: The activation was -6.21% (inactive).

Question: For CCCCCCCC(=O)OCC(COC(=O)CCCCCCC)OC(=O)CCCCCCC, which activation is on record?
Answer: The activation was -13.4% (inactive).
